Compounds with a hit are over-represented: about 9.3% of the library has one in this group of screens.
FLuc counter: counter-screen for miR-21 project: firefly luciferase inhibitors or activators; Potency, µM (series often up to 57.5 µM), without a hit: at the top dose activity change, negative = inhibition, actives largely listed as inhibitors; 6.9% of 360,000 active; purified FLuc, Km substrates, luminescence inhibition; AID 588342;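 also: plate controls were vehicle for no effect and reference inhibitor for full effect; nearly all actives have a fitted effect of over 55% in size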
Target sequence (P08659 whole entry, looked up): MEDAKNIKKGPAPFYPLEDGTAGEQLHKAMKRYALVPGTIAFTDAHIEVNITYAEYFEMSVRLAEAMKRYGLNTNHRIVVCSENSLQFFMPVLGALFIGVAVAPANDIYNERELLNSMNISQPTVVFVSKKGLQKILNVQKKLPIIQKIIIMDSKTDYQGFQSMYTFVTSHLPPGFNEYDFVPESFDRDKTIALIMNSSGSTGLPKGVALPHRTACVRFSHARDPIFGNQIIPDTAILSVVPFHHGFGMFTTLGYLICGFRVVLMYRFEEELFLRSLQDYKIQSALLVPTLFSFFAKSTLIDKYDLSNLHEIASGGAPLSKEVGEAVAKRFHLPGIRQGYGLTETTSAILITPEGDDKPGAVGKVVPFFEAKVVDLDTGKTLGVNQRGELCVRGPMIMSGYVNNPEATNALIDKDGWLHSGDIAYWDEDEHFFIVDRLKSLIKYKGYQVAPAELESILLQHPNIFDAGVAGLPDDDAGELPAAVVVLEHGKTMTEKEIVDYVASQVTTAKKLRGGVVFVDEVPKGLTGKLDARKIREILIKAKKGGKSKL
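Biochemical qHTS of compounds, final roughly 60 µM downward over six points, against 10 nM purified firefly luciferase using Km concentrations of substrates (10 uM D-luciferin, 10 uM ATP) in Tris acetate pH 7.5 buffer; luminescence output.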
ELG1 genotoxic: genotoxicity induction in ELG1-luciferase HEK293T cells. HEK293T ELG1-luciferase reporter, luminescence, 16 h. Potency, µM (top dose mostly 46 µM), without a hit: at the top dose activity change, positive = activation, hits mostly activators. 1.3% of 330,000 active; also: % of control where 0% means no effect; nearly all actives have a fitted effect of over 60% in size
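HEK293T cells expressing luciferase-tagged ELG1 were treated with compound or DMSO for 16 hr at 37°C. Luciferase activity was then read after 30 min with ONE-Glo at room temperature; rising signal flags genetic stress.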
SMN2 splice enh: SMN2 splice variant enhancement | 2.8% of 210,000 active | HEK293 SMN2-luciferase splicing reporter, luminescence, 30-36 h | AID 1458 | Potency, µM (highest dose often 46.1 µM), without a hit: at the highest dose activity change, positive = activation, actives largely listed as activators; also: % of control where 0% means no effect; nearly all actives have a fitted effect of over 55% in size
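qHTS luciferase splicing reporter: luminescence rises when SMN2 exon 7 is included in transfected HEK293 cells. Compound exposure lasted 30-36 h at 37C, with 4.5 mM final sodium butyrate as control, followed by a ONE-Glo read.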
ELG1 repair inh: blocks ELG1-dependent DNA repair in HEK293T cells. HEK293T ELG1-luciferase reporter, luminescence, 16 h; DNA damage induced by 5-fluorouridine. Potency, µM (highest dose often 46.1 µM), without a hit: top-dose activity change, negative = inhibition, hits mostly inhibitors. 2.3% of 330,000 active; also: % is scaled to controls: 0 for no effect and ±100 for the full control effect; nearly all actives have a fitted effect of over 55% in size
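DMSO vehicle served as the neutral condition. Each well held 2,000 cells given 5-fluorouridine plus compound; after 16 hr at 37 °C/5% CO2, ONE-Glo was added and luciferase measured 30 min later.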
Rab9 promoter act: activates the Rab9 promoter | Huh7 Rab9 promoter-luciferase reporter, luminescence, 24 h | Potency, µM (series often up to 9.22 µM), inactives show at the top dose activation, negative = inhibition, hits mostly activators | 2.8% of 320,000 active | AID 485297; also: % of control where 0% means no effect; nearly all actives have a fitted effect of over 60% in size
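Huh7 reporter line, Rab9 promoter upstream of luciferase. Compound exposure 24 h at 37 °C in reduced-serum medium with 10% FBS. Read-out: luminescence.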
NPC1 promoter act: activates the NPC1 promoter | Huh7 NPC1 promoter luciferase reporter, 24 h | Potency, µM (titrated, usually from 9.22 µM), without a hit: at the highest dose activation, hits mostly activators | 2.4% of 320,000 active | AID 485313; also: % of control where 0% means no effect; nearly all actives have a fitted effect of over 60% in size
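NPC1 promoter–luciferase Huh7 cells; 24 h compound; luminescence.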
Numbers without * were called inactive. Calls follow the shape of the dose curve; as a rule, active = well fitted curve in the direction sought with a large enough effect; inconclusive = small, poorly fitted or top-dose-only effect, or another doubt; inactive = no such curve, though single readings can be large; an effect the other way counts as inactive or inconclusive. Potency is read from the fitted curve at half-maximal effect.

For CC(=O)Nc1ccc(/C=C2\CCc3ccccc3C2=O)cc1 the results were FLuc counter 6.7µM*, ELG1 genotoxic inconclusive, ELG1 repair inh inconclusive, Rab9 promoter act inconclusive and NPC1 promoter act 3.2µM*.
Cc1ccc(NC(=O)c2ccco2)c(NC(=O)c2ccccc2)c1 was read as FLuc counter 0%, ELG1 genotoxic -1%, ELG1 repair inh 2%, Rab9 promoter act 5% and NPC1 promoter act -2%.
`CCn1nc(C(=O)OCC(=O)c2cc(C)n(Cc3cccs3)c2C)c2ccccc2c1=O` gave FLuc counter 3µM*, ELG1 genotoxic 18µM*, SMN2 splice enh inconclusive, ELG1 repair inh inconclusive, Rab9 promoter act -3% and NPC1 promoter act -1%.
Screening O=C1/C(=C\c2ccc(-c3ccccc3Cl)o2)SC(=S)N1CC1CCCO1 (centres undefined) returned FLuc counter -20%, ELG1 genotoxic -3%, SMN2 splice enh -7%, ELG1 repair inh 13%, Rab9 promoter act 14% and NPC1 promoter act 10%.
Screening CCCc1nc2oc(C(=O)c3ccccc3)c(N)c2c2c1COC(C)(C)C2 returned FLuc counter -1%, ELG1 genotoxic 11%, SMN2 splice enh -20%, ELG1 repair inh -11%, Rab9 promoter act 1% and NPC1 promoter act -2%.
Screening Cc1ccsc1/C=N\Nc1cn[nH]c(=O)c1Cl returned FLuc counter -20%, ELG1 genotoxic 21µM*, SMN2 splice enh 0%, ELG1 repair inh inconclusive, Rab9 promoter act 3% and NPC1 promoter act 6%.
For COc1ccc(C(C(=O)NC(C)(C)C)N(Cc2ccccc2)C(=O)CCC(=O)Nc2cc(C)on2)cc1 (centres undefined) the results were FLuc counter 2%, ELG1 genotoxic -11%, SMN2 splice enh -8%, ELG1 repair inh -9%, Rab9 promoter act -12% and NPC1 promoter act -8%.
Cc1ccc(C23CC4CC(CC(C(N)=O)(C4)C2)C3)cc1 was read as FLuc counter -11%, ELG1 genotoxic 4%, ELG1 repair inh 16%, Rab9 promoter act 0% and NPC1 promoter act 1%.
For Cc1cc(C(=O)CN2CCCCC2)c(C)n1-c1ccc(F)cc1 the results were FLuc counter inconclusive, ELG1 genotoxic 13%, SMN2 splice enh inconclusive, ELG1 repair inh inconclusive, Rab9 promoter act inconclusive and NPC1 promoter act inconclusive.
Screening NC(=O)c1ccc(NC(=O)COC(=O)/C=C/c2ccc3c(c2)OCO3)cc1 returned FLuc counter 12µM*, ELG1 genotoxic 7%, ELG1 repair inh 6%, Rab9 promoter act 3% and NPC1 promoter act 2%.
Screening O=C(NCCc1ccccc1)c1ccc2c(c1)OCCCO2 returned FLuc counter 0.06µM*, ELG1 genotoxic inconclusive, ELG1 repair inh inconclusive, Rab9 promoter act inconclusive and NPC1 promoter act -37%.
Cc1ccccc1NC(=O)Nc1nnc(CC(=O)NCc2ccccc2)s1 was read as FLuc counter -2%, ELG1 genotoxic 13%, SMN2 splice enh 22%, ELG1 repair inh 18%, Rab9 promoter act -4% and NPC1 promoter act -1%.
Screening O=C(Cn1nnc(-c2cccc(C(F)(F)F)c2)n1)N1CCOCC1 returned FLuc counter 2%, ELG1 genotoxic 4%, SMN2 splice enh -3%, ELG1 repair inh 10%, Rab9 promoter act 5% and NPC1 promoter act -5%.
`Cc1ccc2nc(SCC(=O)c3ccccc3)nc(=O)n2c1` gave FLuc counter 11µM*, ELG1 genotoxic inconclusive, ELG1 repair inh inconclusive, Rab9 promoter act inconclusive and NPC1 promoter act 2.5µM*.
For COc1ccc(N(CC(=O)Nc2nc3ccc(C)cc3s2)S(=O)(=O)c2c(C)nn(C)c2C)cc1 the results were FLuc counter inconclusive, ELG1 genotoxic -11%, SMN2 splice enh 2%, ELG1 repair inh 18µM*, Rab9 promoter act 0% and NPC1 promoter act -3%.
`Clc1ccc(-c2cn3ncsc3n2)cc1` gave FLuc counter 12µM* and SMN2 splice enh -1%.

Screening results: PubChem, National Center for Advancing Translational Sciences (NCATS)
